IL-2 act – activators of IL-2 | AID 652025 | activation, % (series mostly up to about 46 µM) | hit rate 0.065% among 360,000 | IL-2 activation reporter assay, cell-based qHTS; stimulated with anti-CD3/CD4/CD28 beads; in transgenic mouse T cells; in the data active = activation above about 50%; inconclusive = mostly about 30% to 49%; note: 0% is about no effect
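Unstimulated transgenic mouse T cells; 60-min compound exposure; bead-based TCR/CD4/CD28 stimulation; 18 h culture, 37 degrees C; dual fluorescence (EGFP, DsRed) plate cytometry.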
ClpP mod – qHTS Assay for Activators of ClpP | ATP-dependent Clp protease proteolytic subunit (Bacillus subtilis (strain 168)), P80244 | purified B. subtilis ClpP, FRET peptide cleavage, 20 min | Potency, µM (doses to about 57.5 µM), without a hit: top-dose activity change, negative = active | hit rate 1.9% among 340,000 | AID 651965, 2013; active = well fitted falling curve with a large enough effect; inconclusive = small, poorly fitted or top-dose-only effect; inactive = no such curve, though single readings can be large or run the other way; note: potency is the fitted concentration of half-maximal effect; the source files actives as falling curves though it sought activators and does not explain the sign; nearly all actives have a fitted effect of over 65% in size
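FRET quenching reversal measured ClpP activation: 10 microg/mL B. subtilis ClpP at pH 8 with the FRET-FV decapeptide, read at 430 nm after 320 nm excitation. The 20-min minus 0-min signal was scaled between DMSO/no-enzyme wells and ADEP (5.8 microM final).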
NPSR antag – antagonists of human neuropeptide S receptor cAMP signaling | Q6W5P4 | CHO-NPSR cells, cAMP TR-FRET, antagonist mode | Potency, µM (doses to about 38.3 µM), for inactives: at the highest dose activity change, negative = inhibition, usual class: inhibitors | hit rate 1% among 220,000 | AID 1461; note: potency is the fitted concentration of half-maximal effect; % is set by controls: 0 for no effect and ±100 for the full control effect; nearly all actives have a fitted effect of over 50% in size
Target sequence (Q6W5P4 whole entry, looked up): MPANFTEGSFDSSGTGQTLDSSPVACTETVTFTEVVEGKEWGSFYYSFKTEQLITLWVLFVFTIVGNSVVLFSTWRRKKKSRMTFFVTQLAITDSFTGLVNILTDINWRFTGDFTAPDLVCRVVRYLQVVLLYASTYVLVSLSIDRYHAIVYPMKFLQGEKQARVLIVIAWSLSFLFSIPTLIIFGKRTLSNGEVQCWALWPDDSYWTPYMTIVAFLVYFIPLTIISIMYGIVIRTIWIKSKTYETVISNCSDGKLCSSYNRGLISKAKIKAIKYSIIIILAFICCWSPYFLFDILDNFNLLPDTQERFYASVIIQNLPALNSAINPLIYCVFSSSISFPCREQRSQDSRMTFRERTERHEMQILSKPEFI
PKM2 act – activators of human pyruvate kinase M2 | Potency, µM (highest dose often 57.5 µM), without a hit: at the highest dose activation, most hits filed as activators | hit rate 0.34% among 260,000 | purified PKM2, Kinase-Glo ATP luminescence, activation; response scale: 0% is enzyme alone, no compound; note: potency is the fitted concentration of half-maximal effect; % is set by controls: 0 for no effect and ±100 for the full control effect; nearly all actives have a fitted effect of over 55% in size
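hPK-M2, >95% pure; 0.1 mM ADP / 0.5 mM PEP final; imidazole pH7.2 buffer w/ 7 mM MgCl2, 50 mM KCl; 1 h RT; Kinase-Glo lum. Intermediate enzyme activity for dual inhibitor/activator qHTS.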
* marks the source's active call; other numbers are inactive results; ? = inconclusive; · = no result shown; [ ] = another dose, or the depositor's remark. A selection: hits, their analogues and other compounds. The true share with any hit is near 2%. Unless noted, calls come from the whole dose curve; as a rule, active = well fitted curve in the direction sought with a large enough effect; inconclusive = small, poorly fitted or top-dose-only effect, or another doubt; inactive = no such curve, though single readings can be large; an effect the other way counts as inactive or inconclusive.

SMILES	IL-2 act	ClpP mod	NPSR antag	PKM2 act
CCSc1nc(-c2ccc(OC)cc2)cc(-c2ccccc2)c1C#N	-1.3	28.2µM*	-25.3%[46.1 µM]	-1.5%
CC(=O)Nc1cc(-c2ccc(CO)cc2)cn2c(-c3ccc(F)c(Cl)c3)cnc12	-0.6	?	·	·
Cc1ccc2cc3cc(C(=O)NCc4ccco4)oc3nc2c1	-2.6	14.1µM*	-22.2%[46.1 µM]	-6.8%
COc1ccc(OC)c(NC(=O)CSc2nnnn2C)c1	-0.1	1.2%	19.3%	-1.4%
CCCCCOC(=O)c1c(N)n(CCOC)c2nc3ccccc3nc12	-2.3	41.2%	-22.5%[46.1 µM]	-2.2%
CCc1ccc(NC(=O)C2CCN(S(C)(=O)=O)CC2)cc1	56.3*	0.3%	?	5.5%
O=C(/C=C/c1ccco1)NC(=S)Nc1nc(-c2ccc3ccccc3c2)cs1	-0.5	-0.8%	1.26µM*	8.6%
CC1=CC(C)C2C(=O)N(O)C(=O)C2C1 (stereo unspecified)	0.4	-5.3%	-2.9%[46.1 µM]	-1.0%
CCCCOc1ccc(-c2[nH]ncc2C=O)cc1	-3.9	·	-7.8%	2.1%
NC(=S)Nc1cccc2[nH]ccc12	-2.3	-1.3%	-8.4%	-0.8%
O=c1c2c(nc3cc(-c4ccc(F)cc4)[nH]n13)CCC2	-0.2	6.31µM*	-6.1%	-6.0%
CCOC(=O)c1cccc(NC(=O)Cn2c(=O)nc(-c3ccccc3)c3ccccc32)c1	·	-1.6%	·	·
O=C(CC1Nc2ccccc2NC1=O)Nc1cc(Cl)cc(Cl)c1 (stereo unspecified)	1.3	-13.6%	-4.2%[46.1 µM]	-1.0%
CCOC(=O)c1c(-c2ccc(C)cc2)csc1NC(=O)c1cc2ccccc2oc1=O	6.3	·	10µM*	2.9%
COc1ccccc1CNc1cc(-c2ccccc2)ccc1OC	-0.2	25.1µM*	-26.9%	-7.5%
CC1CCCN(Cc2c(O)ccc3c4c(c(=O)oc23)CCCC4)C1 (stereo unspecified)	-0.8	3.4%	14.1%	2.0%
CCN(CC)c1ccc(NC(=O)c2sc3nc4c(cc3c2N)CN(C)CC4)cc1	·	1.8%	·	·
COc1ccc(-c2cc3cc4c(cc3cn2)OCO4)cc1	-0.5	14.1µM*	·	·
CC1CC2(CCCCC2)Nc2ccc3ccccc3c21 (stereo unspecified)	-0.1	17.8µM*	14.9%[46.1 µM]	-0.3%
N=c1c2c(-c3ccccc3)c(-c3ccccc3)n(Cc3ccco3)c2ncn1Cc1ccco1	0.5	3.1%	10µM*	8.4%
C=CCOc1c(CNc2cccc(C(=O)O)c2)cccc1OC	0.4	25.1µM*	4.2%[46.1 µM]	0.5%
CCCCN(C)CCCNC(=O)c1cc(Nc2ccc(OC)c(OC)c2)nc2ccccc12	-2.8	-0.9%	·	·
Cc1cc(=O)oc2c(CN(CC(C)C)CC(C)C)c(O)ccc12	0.0	3.9%	7.0%[46.1 µM]	-0.4%
COc1cccc(Oc2coc3c(CN4CCOCC4)c(O)ccc3c2=O)c1	-0.5	20µM*	-0.2%[46.1 µM]	-2.8%
CCCCNC(=O)NNC(=O)c1ccco1	-6.1	-2.0%	8.5%	0.1%
SMILES	IL-2 act	ClpP mod	NPSR antag	PKM2 act
COc1ccccc1C(=O)N1CCN(c2ccc(N3CCOCC3)nn2)CC1	-2.7	?	·	·
Cc1nn(C)cc1/C=N/NC(=S)Nc1ccccc1	-2.7	-0.4%	2µM*	-6.8%
COC(=O)c1cc(Cc2ccc(N)c(C(=O)OC)c2)ccc1N	0.3	28.2µM*	-17.4%[46.1 µM]	-6.7%
COC(=O)C1=C(C(=O)OC)SC(=C2C(=S)C(C)(C)N(C(=O)C3CC3)c3ccccc32)S1	-2.6	0.9%	12.6µM*	-8.2%
Cc1ccnc(NC(=O)c2cccc(NC(=O)c3ccc(Cl)c(Cl)c3)c2)c1	-0.8	·	·	·
O=C(O)c1ccccc1C=NNc1ccc([N+](=O)[O-])cn1	-0.6	·	·	·
Cn1c(CCN2CCN(c3ccccn3)CC2)nc2cc(NC(=O)COc3ccc([N+](=O)[O-])cc3)ccc21	-0.6	-1.7%	·	0.0%
O=[N+]([O-])c1cc(S(=O)(=O)N2CCCC2)ccc1N/N=C1/CCCc2ccccc21	0.5	15.8µM*	-14.1%	-3.8%
O=C(CC1SC(=O)N(c2ccccc2)C1=O)Nc1ccccc1 (stereo unspecified)	-4.6	3.9%	-25.4%[46.1 µM]	1.2%

Screens deposited in PubChem by National Center for Advancing Translational Sciences (NCATS).
